Screens as filed in PubChem BioAssay.
An excerpt weighted towards active compounds, which were near 1.3% of everything screened.
EPAC1 antagonist = EPAC1 (human) antagonism. AID 720709. Potency, µM (highest dose often 115 µM), without a hit: at the top dose activity change, negative = inhibition, most hits filed as inhibitors. hit rate 0.14% among 360,000. EPAC1 GEF assay, Rap1b-BODIPY-GDP exchange fluorescence;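 also: plate controls were vehicle for no effect and positive control for full effect; nearly all actives have a fitted effect of over 50% in size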
EPAC2 ag = agonists of human EPAC2 (RAPGEF4); Q8WZA2; EPAC2 activation, biochemical qHTS; response scale: 100% = 6.5 mM cAMP response; Potency, µM (series often up to 154 µM), for the others: at the top dose activation, hits mostly activators; hit rate 0.079% among 360,000; AID 720711; also: nearly all actives have a fitted effect of over 50% in size
Target sequence (Q8WZA2 whole entry, looked up): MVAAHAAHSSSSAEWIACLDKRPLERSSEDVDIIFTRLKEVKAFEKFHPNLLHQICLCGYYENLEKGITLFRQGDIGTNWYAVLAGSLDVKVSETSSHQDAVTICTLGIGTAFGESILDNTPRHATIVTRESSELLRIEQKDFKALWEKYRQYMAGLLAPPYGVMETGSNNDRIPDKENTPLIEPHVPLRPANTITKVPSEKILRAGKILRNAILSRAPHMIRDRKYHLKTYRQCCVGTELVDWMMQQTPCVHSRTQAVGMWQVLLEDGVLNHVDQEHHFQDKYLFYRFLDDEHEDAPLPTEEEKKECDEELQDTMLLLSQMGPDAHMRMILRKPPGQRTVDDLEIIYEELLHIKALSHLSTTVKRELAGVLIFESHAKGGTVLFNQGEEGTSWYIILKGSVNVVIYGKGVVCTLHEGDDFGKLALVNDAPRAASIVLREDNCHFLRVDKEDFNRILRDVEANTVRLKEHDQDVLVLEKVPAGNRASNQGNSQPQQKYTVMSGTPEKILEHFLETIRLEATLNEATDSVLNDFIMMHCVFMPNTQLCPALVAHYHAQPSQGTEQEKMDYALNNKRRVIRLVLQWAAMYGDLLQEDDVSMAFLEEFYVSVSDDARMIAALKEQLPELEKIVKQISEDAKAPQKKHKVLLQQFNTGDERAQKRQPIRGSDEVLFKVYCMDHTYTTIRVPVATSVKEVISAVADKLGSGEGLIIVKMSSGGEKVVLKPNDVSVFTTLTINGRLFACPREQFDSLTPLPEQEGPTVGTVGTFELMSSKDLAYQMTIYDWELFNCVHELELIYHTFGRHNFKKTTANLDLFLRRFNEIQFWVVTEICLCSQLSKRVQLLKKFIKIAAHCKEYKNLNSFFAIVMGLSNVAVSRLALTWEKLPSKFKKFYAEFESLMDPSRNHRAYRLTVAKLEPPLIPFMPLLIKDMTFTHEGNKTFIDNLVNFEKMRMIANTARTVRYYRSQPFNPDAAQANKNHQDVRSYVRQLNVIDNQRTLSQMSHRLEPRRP
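qHTS, titration series. 100 nM EPAC2 / 250 nM Rap1B-BODIPY-GDP / 50 uM GDP; RT; ex 480/em 540 nm, 5-min reads to 30 min. Norm. to 6.5 mM cAMP = activation.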
ALOX12 inh = blocks human arachidonate 12S-lipoxygenase; hit rate 1.1% among 580,000; P18054; purified 12hLO, xylenol orange hydroperoxide absorbance; Potency, µM (series often up to 108 µM), inactives show top-dose activity change, negative = inhibition, hits mostly inhibitors; AID 1671190; also: % is scaled to controls: 0 for no effect and ±100 for the full control effect
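Hydroperoxide product was detected by ferrous iron/xylenol orange as the 573 to 405 nm absorbance ratio. Arachidonic acid at 40 uM (final) was turned over for 30 min at room temperature by 150 nM human 12hLO, pH 7.0 Hepes buffer, after 15 min compound preincubation.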
EPAC1 ag = activates human EPAC1 exchange factor; EPAC1 agonist qHTS, biochemical assay; response scale: 100% = response to 6.5 mM cAMP; O95398; hit rate 0.073% among 360,000; Potency, µM (top dose mostly 154 µM), for inactives: at the top dose activation, usual class: activators; also: nearly all actives have a fitted effect of over 60% in size
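Compounds were pinned as a concentration titration into mixtures of EPAC1 (100 nM), BODIPY-GDP-loaded Rap1B (250 nM) and GDP (50 uM). After 5 min at room temperature, fluorescence was followed for 30 min; activity was scaled to 6.5 mM cAMP.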
EPAC2 antag = EPAC2 (human) antagonism; Q8WZA2; EPAC2 GEF exchange of Rap1B-BODIPY-GDP, fluorescence; Potency, µM (doses to about 114 µM), for inactives: top-dose activity, negative = inhibition, hits mostly inhibitors; hit rate 0.18% among 360,000; AID 720708; also: % is scaled to controls: 0 for no effect and ±100 for the full control effect; nearly all actives have a fitted effect of over 45% in size
USP1 inh = inhibitors of human USP1/UAF1 deubiquitinase; Potency, µM (top dose mostly 57.1 µM), for the others: at the top dose activity change, negative = inhibition, most hits filed as inhibitors; recombinant USP1/UAF1, Ub-Rhodamine cleavage fluorescence; O94782; AID 743255; hit rate 0.23% among 390,000; also: % is scaled to controls: 0 for no effect and ±100 for the full control effect; nearly all actives have a fitted effect of over 60% in size
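1 nM enzyme complex + cpd, 15 min RT; start with Ub-Rho 150nM final; kinetic fluorescence ex 480/em 540, 6 reads q60 s. Buffer 50mM HEPES pH 7.8, 0.5mM EDTA, 0.1 mg/ml BSA, 1mM TCEP, 0.01% Tween-20.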
* hit, by the source's call; i = inactive; ? = inconclusive; / = no result given; ! = not active in a repeat; [ ] = remark or other dose. Calls follow the shape of the dose curve; as a rule, active = well fitted curve in the direction sought with a large enough effect; inconclusive = small, poorly fitted or top-dose-only effect, or another doubt; inactive = no such curve, though single readings can be large; an effect the other way counts as inactive or inconclusive. Potency is read from the fitted curve at half-maximal effect.

SMILES	EPAC1 antagonist	EPAC2 ag	ALOX12 inh	EPAC1 ag	EPAC2 antag	USP1 inh
CC1CCN(c2ccccc2NC(=S)NC(=O)C(C)(C)C)CC1	-15.8%	7.1%	39.8µM*	-8.1%	?	-21.0%
CC(C)NC(=O)c1csc(C(O)c2cccc(N(C)C)c2)n1 (centres undefined)	/	/	-21.3%	/	/	/
CN(C)c1cc(-c2cccc(NS(C)(=O)=O)c2)ncn1	/	/	35.5µM*	/	/	/
CCN(CC)c1ccc(C(=O)O)cc1	?	0.2%	-4.8%	-1.1%	-9.8%	3.4%
COCCCn1cc(CN2CC(N3CCCCC3)CS2(=O)=O)nn1 (centres undefined)	-17.1%	1.4%	0.0%	-21.4%	0.8%	/
O=C(CCc1ccsc1)N(CC1CCOC1)C1CC1 (centres undefined)	/	/	-13.2%	/	/	/
O=C1c2ccccc2C(c2nnnn2Cc2ccccc2)N1CCc1c[nH]c2ccccc12 (centres undefined)	-15.1%	10.4%	-9.7%	7.8%	75.2µM*	/
CNC(=S)N/N=C1\CC(c2ccccc2)Oc2ccccc21 (centres undefined)	1.5%	9.1%	39.8µM*	-1.5%	-9.6%	-15.8%
CC(CCN1CCC(CN2C(=O)C(=O)NC[C@@H]2Cc2ccccc2)CC1)c1ccccc1 (some centres undefined)	-29.6%	2.9%	39.8µM*	-5.8%	-1.0%	-14.9%
Cc1[nH]c2ccccc2c1C(=O)CSc1ccc2c(c1)OCCCO2	/	/	25.1µM*	/	/	/
CCCCN(C(=S)Nc1cccc(Cl)c1)C1CCN(C(C)=O)CC1	/	/	-25.5%	/	/	/
CCCNC(=O)NC(=O)CSc1nc2ccccc2c(=O)n1CC	/	/	-7.2%	/	/	/
Cc1ccc(Nc2n[nH]c(=S)s2)cc1	4.9%	10.7%	31.6µM*	6.9%	3.0%	-8.7%
c1ccc(C[n+]2cccc3c4ccccc4ccc32)cc1	16.6%	-5.6%	21.4%	2.7%	2.7%	2.3%
O=C(OCC(=O)N1CCN(C(=O)c2ccco2)CC1)c1cc(-c2ccc(Cl)c(Cl)c2Cl)nc2ccccc12	-15.4%	-3.3%	10.6%	10.1%	-5.1%	?
Cc1nc2cc(NS(=O)(=O)c3cccc(F)c3)ccc2o1	/	/	-15.7%	/	/	/
CC(=O)C1=C(C)N(Cc2ccc(Br)cc2)C(=S)NC1c1ccc(F)cc1 (centres undefined)	/	/	35.5µM*	/	/	/
O=C1OC(/C=C/c2ccc(Cl)cc2Cl)=NC/1=C\c1cccs1	-13.9%	12.1%	35.5µM*	18.3%	0.1%	-6.3%
O=C(c1cccc(N2C(=O)c3ccccc3C2=O)c1)N1CCCCCC1	-13.3%	0.9%	-17.2%	-13.5%	-14.9%	-17.8%
CCN1CCN(C2=CC3=CC(=C(C#N)C#N)CCC3CC2)CC1 (centres undefined)	455.3%	25.1µM*	/	50.1µM*	433.9%	28.2µM*
COc1ccc2cc(C(=O)OC(C)C(=O)N3CCOCC3)c(C)nc2c1 (centres undefined)	/	/	-4.8%	/	/	/
CCc1nnc(NS(=O)(=O)c2ccc(N/C=C\C(=O)c3ccc4ccccc4c3)cc2)s1	50.1µM*	6.0%	-24.5%	2.9%	-7.9%	-18.3%
C/C(=N/NC(=O)CNC(=O)CCc1ccccc1)c1ccc(Cl)cc1	-23.0%	-1.0%	196.3%	0.8%	-1.9%	7.3%
CC(=O)NNC(=S)Nc1ccc(Br)cc1Cl	/	/	9.6%	/	/	/
Cc1cc(/C=C2\C(=N)N3C(SCc4ccccc4)=NSC3=NC2=O)c(C)n1Cc1ccccc1	2.5%	5.4%	-7.7%	-1.9%	6.5%	-17.6%
SMILES	EPAC1 antagonist	EPAC2 ag	ALOX12 inh	EPAC1 ag	EPAC2 antag	USP1 inh
CC1=NOC(=O)/C1=C/c1ccc(O)cc1	5.2%	-0.1%	15.8µM*	-0.8%	25.7%	-18.1%
COc1ccc(-n2c(C)cc(C(=O)CCl)c2C)cc1	-29.5%	10.6%	-14.2%	8.0%	7.94µM*	-23.7%
COc1ccc(/C=C2/SC(=S)N(CC(=O)O)C2=O)cc1OCc1ccc(Cl)cc1	2.4%	5.2%	-6.9%	-8.1%	-10.8%	?
COc1ccccc1N1CCN(C(=O)c2ccc3c(c2)C(O)CCCCCN3C)CC1 (centres undefined)	/	/	19.9%	/	/	/
CCCOC(=O)c1[nH]c2c(c1C)C(=O)CC(c1ccccc1)C2 (centres undefined)	/	/	-1.0%	/	/	/
Cc1ccc(C)c2[nH]c(C(=O)O)cc12	/	/	-3.6%	/	/	/
CCOC(=O)c1cc(S(=O)(=O)Nc2ccc3c(c2)OCCO3)[nH]n1	/	/	11.2µM*	/	/	/
C/C(=N\NC(=O)c1cc2c(s1)CCC(C)C2)c1ccc[nH]1 (centres undefined)	-22.0%	3.5%	19.2%	-13.2%	-1.7%	-11.1%
O=[N+]([O-])c1cccc(N=Nc2ccc(O)cc2O)c1	-19.9%	4.0%	20µM*	8.4%	-19.1%	?
COc1cccc(F)c1-c1ccc(COc2ccc3c(cnn3CCC(=O)O)c2)cc1	/	/	22.4µM*	/	/	/
COc1cc(CNc2ccc(O)cc2)cc(Br)c1OCc1ccccc1F	28.2µM*	2.7%	/	-0.6%	?	?
O=C(Cn1ccc2c(Br)cccc21)NCCCO	/	/	9.3%	/	/	/
C=CCn1c(-c2ccc3ncccc3c2)n[nH]c1=S	-1.2%	4.5%	28.2µM*	-1.8%	-0.8%	-9.2%
CC1(c2ccccc2)N(Cc2ccccc2)C(=O)OC12CCN(C(=O)Cc1ccc(O)cc1)CC2 (centres undefined)	/	/	18.8%	/	/	/
CCCCn1c(=O)[nH]c(=O)c2c1nc(COC(=O)C1CC1)n2C	/	/	-2.4%	/	/	/
CC(=O)Nc1sc2c(c1-c1nc3ccccc3s1)CCN(C(C)C)C2	14.8%	63.1µM*	/	16.1%	36.4%	-35.8%
O=C1CC(c2ccc(Cl)cc2)CC(=O)C1CS(=O)(=O)c1ccccc1 (centres undefined)	?	8.9%	35.5µM*	8.1%	-0.5%	-1.0%
O=C(c1cc2ccccc2o1)N(Cc1ccc(F)cc1)C1CC1	/	/	-17.5%	/	/	/
N#Cc1c(-c2cccs2)nc(SCC(=O)c2cccs2)[nH]c1=O	-27.0%	11.5%	10µM*	3.4%	-6.2%	-6.7%
Cc1ccc(S(=O)(=O)Oc2cccc(/C=N/Nc3ccc(C(=O)O)cc3)c2)cc1	1.7%	-1.3%	-3.5%	0.7%	56.2µM*	-25.8%
Cc1cc(C)c(C(=O)Cn2nc(C(=O)O)c3ccccc3c2=O)c(C)c1	/	/	-5.4%	/	/	/
COc1cc(/C=N/NC(=O)NC23CC4CC(CC(C4)C2)C3)ccc1OCC(N)=O	5.3%	-3.2%	97.7%	3.4%	-21.5%	-12.9%
COc1ccc(-c2nnc(SCC(=O)Nc3ccc(C(C)=O)cc3)nc2-c2ccc(OC)cc2)cc1	/	/	-16.3%	/	/	-13.1%
O=C(O)CN1C(=O)/C(=C\c2cc(Br)ccc2OCc2ccc(F)cc2)SC1=S	?	1.3%	2.51µM*	7.0%	?	?
